# Results reported in paper PMC10726135, “HNF4α isoforms regulate the circadian balance between carbohydrate and lipid metabolism in the liver”.
# Whole data set: some 18,000 sequences, median “log2 normalized intensity” near 0.36, cut for the highest 2% near 7.3. Many of the other results were omitted from the sample, so the highest values are more common in it than they were.
# Target: T1, HNF4alpha8 (COS-7 nuclear extract) (Homo sapiens, UniProt P41235-5 1-452)
# T1 sequence: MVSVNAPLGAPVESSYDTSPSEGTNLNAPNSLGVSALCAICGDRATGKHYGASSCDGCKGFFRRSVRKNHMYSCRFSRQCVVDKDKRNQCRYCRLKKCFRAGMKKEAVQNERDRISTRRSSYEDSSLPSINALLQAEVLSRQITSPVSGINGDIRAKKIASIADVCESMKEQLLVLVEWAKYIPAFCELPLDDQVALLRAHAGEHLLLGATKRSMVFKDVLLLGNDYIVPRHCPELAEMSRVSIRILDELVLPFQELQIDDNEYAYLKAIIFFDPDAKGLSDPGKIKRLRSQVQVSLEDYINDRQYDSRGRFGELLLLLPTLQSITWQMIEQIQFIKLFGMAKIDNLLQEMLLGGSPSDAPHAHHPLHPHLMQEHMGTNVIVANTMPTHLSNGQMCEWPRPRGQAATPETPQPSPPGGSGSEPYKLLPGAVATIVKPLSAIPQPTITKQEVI
# Experiment: protein-binding microarray; COS-7 nuclear extract on double-stranded Agilent 4x180k PBM; binding buffer, salt, pH and temperature not given in the material; high values mean tight binding
# Details: chain copies: 2; label: 3' end of strand 1 on the slide; dsDNA, one strand shown
# In short: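 Nuclear extracts of COS-7 cells transiently transfected with a human HNF4α isoform were applied to a custom Agilent SurePrint G3 4x180k array bearing ~44,000 double-stranded ~60-nt test sequences, each in quadruplicate. The bound protein was imaged on an Agilent G2565CA scanner at 2-µm resolution. Binding signal is the normalized, background-corrected gProcessedSignal from Agilent software.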
row,Sequence,binding signal [log2 normalized intensity]
1,GTCACTGCTCAAAAACACTCAGTTAATTATGCCTAGGGAGATTAGAGTATCGGTCGA,-0.0424
2,TGTGGGTAATTAATCTGATCGCCCTCCCCCGCCTAGGGAGATTAGAGTATCGGTCGA,5.29
3,AGTGAGCCAAGGTACCCTGGCTTGTAATTCGCCTAGGGAGATTAGAGTATCGGTCGA,-0.844
4,GGGTTAGGCCTTTAGAGGATTTACTTATACGCCTAGGGAGATTAGAGTATCGGTCGA,0.821
5,GCCAAGGGCAGTGTTTGCCCAGCTTGAATCGCCTAGGGAGATTAGAGTATCGGTCGA,-0.771
6,TTCATCCCCACCCCCACTGCCTGACCCCAAGCCTAGGGAGATTAGAGTATCGGTCGA,7.49
7,CTGAGAAGATGAAAGACGAAAGGGACTTTGGCCTAGGGAGATTAGAGTATCGGTCGA,2.82
8,GCCTTATTATCTGCTTTTATGACCTTTGACGCCTAGGGAGATTAGAGTATCGGTCGA,8.05
9,ACTGACCTTTGAGAGTCAACACTGAAATAGGCCTAGGGAGATTAGAGTATCGGTCGA,2.06
10,ATAGCAAAAGTGACCTTTGCTCCAGTTCCCGCCTAGGGAGATTAGAGTATCGGTCGA,8.52
11,AATTCTCATGGAGGACTTTGGCCTTTTGTGGCCTAGGGAGATTAGAGTATCGGTCGA,6.71
12,GCCTAAGCAGGGCTAGACTTTAACCCCCTTGCCTAGGGAGATTAGAGTATCGGTCGA,6.24
13,AGATAGTGACGGAGGTGACCTTTGGTTGTCGCCTAGGGAGATTAGAGTATCGGTCGA,6.24
14,CAATGACCTTTGACCCTTCTCTGGGAGAAAGCCTAGGGAGATTAGAGTATCGGTCGA,8.44
15,ATCTCTAAGCTACTGAAAATGACCTTTGTTGCCTAGGGAGATTAGAGTATCGGTCGA,6.73
16,CGCCGGGCGCCGCTCTGAGTGACCTTTCACGCCTAGGGAGATTAGAGTATCGGTCGA,5.71
17,TGGACCATTGCTGACCTTGCCTCTGTGCTCGCCTAGGGAGATTAGAGTATCGGTCGA,1.8
18,TTTGAACACCTCTTCTTTCTTCTCTGGTACGCCTAGGGAGATTAGAGTATCGGTCGA,1.8
19,GACCTCATGTAGTCACATACCTATGCAAACGCCTAGGGAGATTAGAGTATCGGTCGA,1.02
20,GTTGGTTTCTGGGATTTGTACAAGTGATTGGCCTAGGGAGATTAGAGTATCGGTCGA,1.63
21,GACCTCTGGACCTCATCTTCCTCCCCAATAGCCTAGGGAGATTAGAGTATCGGTCGA,4.6
22,TATACATTTTCCCACTTGTATGTCCAAGGGGCCTAGGGAGATTAGAGTATCGGTCGA,1.25

row,Sequence,binding signal [log2 normalized intensity]
1,TCCTCTCTCCCACAAGGGCAGCCCTGTTTAGCCTAGGGAGATTAGAGTATCGGTCGA,-0.515
2,CTTCCACCCACTTTATCTTCTATAGGAATTGCCTAGGGAGATTAGAGTATCGGTCGA,0.738
3,AGGAATTCTGATCTTTGACCTCTCCAGGGTGCCTAGGGAGATTAGAGTATCGGTCGA,7.01
4,TGAATATGTACATGGACTTTGAACCAAGATGCCTAGGGAGATTAGAGTATCGGTCGA,8.87
5,CTTAGCAGTGGGAGACAGGCATTAACCCTTGCCTAGGGAGATTAGAGTATCGGTCGA,1.74
6,TGTCTCCAGAAATCAACCTTTGATCGTTTGGCCTAGGGAGATTAGAGTATCGGTCGA,6.77
7,GAAGGAGCACCAATGACCTTTGACCCTTCTGCCTAGGGAGATTAGAGTATCGGTCGA,11.2
8,AGGATGTGTGCTCGAGGTGGACTTTCCCCCGCCTAGGGAGATTAGAGTATCGGTCGA,6.75
9,GTTTGCATTTTAACCTTTGGCTGGTAGAGCGCCTAGGGAGATTAGAGTATCGGTCGA,4.17
10,CCTGAAGGGTGTTGTGGAATGTGCTTGGACGCCTAGGGAGATTAGAGTATCGGTCGA,2.16
11,CTTTATCCTACAAGGGAGATAAACTTTATCGCCTAGGGAGATTAGAGTATCGGTCGA,0.672
12,ACCGACCTTTGGTTCCTGAACTCAAACCCCGCCTAGGGAGATTAGAGTATCGGTCGA,3.35
13,TTTCTGTCCAGAGTTTAAATGACCTCTGCCGCCTAGGGAGATTAGAGTATCGGTCGA,4.72
14,AGGGATTGTTTAGGTACAAAGTCCATTGGAGCCTAGGGAGATTAGAGTATCGGTCGA,8.46
15,GTCCAAAGGTCAGCAAGCCTGGAGTTCTGAGCCTAGGGAGATTAGAGTATCGGTCGA,5.05
16,GTGGACTTTGCCTGCCCATCCCGTGGACTCGCCTAGGGAGATTAGAGTATCGGTCGA,4.49
17,CCAGAGCCTCCAAAGTCCGCTTGCCTGAGGGCCTAGGGAGATTAGAGTATCGGTCGA,-0.939
18,CCACCTGGAATGTGCTCCCGACTGCTCCACGCCTAGGGAGATTAGAGTATCGGTCGA,0.00529
19,TTAGGATGACCTTTAGATTCTTACAGGCAAGCCTAGGGAGATTAGAGTATCGGTCGA,4.57
20,CGGGTATGTGGGGCGTGTGTTAGACTTTGGGCCTAGGGAGATTAGAGTATCGGTCGA,4.91
21,GACCTTGTTTTCAATGACTACCTGTTACCCGCCTAGGGAGATTAGAGTATCGGTCGA,1.81
22,TCAGGCCATTTCACCTTTGCCCTGTCAGTCGCCTAGGGAGATTAGAGTATCGGTCGA,6.79

row,Sequence,binding signal [log2 normalized intensity]
1,TGCTTCCAAGTTATGCAGACCTTTGCCCTTGCCTAGGGAGATTAGAGTATCGGTCGA,7.7
2,ATAGTTCAGCCATCAGGTAACATATTGTCCGCCTAGGGAGATTAGAGTATCGGTCGA,1.18
3,AGTCTGGAGGGGTGCGAAGGTCGAGGCCAGGCCTAGGGAGATTAGAGTATCGGTCGA,3.39
4,GCTAGTAAGGAGCTGAGTCATAGTGGACTTGCCTAGGGAGATTAGAGTATCGGTCGA,4.03
5,GTCCAGAGTTTAAATGACCTCTGCCCTTCCGCCTAGGGAGATTAGAGTATCGGTCGA,7.43
6,CCACCCTATTGATGCAAGGACAATGTCTAGGCCTAGGGAGATTAGAGTATCGGTCGA,1.38
7,ACTTTGGGGAAATGACCTTTGTCCAGCTGTGCCTAGGGAGATTAGAGTATCGGTCGA,7.84
8,TCAGATAGCTTTAGCCGGACTTTGTCCTTTGCCTAGGGAGATTAGAGTATCGGTCGA,8.54
9,TCCCTTTGATATTTATCAAGATGAACTTTGGCCTAGGGAGATTAGAGTATCGGTCGA,5.51
10,TAAGTGTGGGTTTAAGTAAGCCCCCTTCCCGCCTAGGGAGATTAGAGTATCGGTCGA,4.85
11,CTGGTTGGAATTCCAGTGTTCACATCTGATGCCTAGGGAGATTAGAGTATCGGTCGA,1.09
12,TGCACTTTGCCCTCTCTTCAGCACCTTTTAGCCTAGGGAGATTAGAGTATCGGTCGA,5.26
13,TTCTGATCTTTGACCTCTCCAGGGTCCTTGGCCTAGGGAGATTAGAGTATCGGTCGA,5.35
14,TGTTTGCCTCTCAGCTCATTCAAAGTCCAAGCCTAGGGAGATTAGAGTATCGGTCGA,4.2
15,TGCAAGTTACCTTGGGGTCAAAGTACATCCGCCTAGGGAGATTAGAGTATCGGTCGA,9.54
16,GCAGCTCTTTACAAAGCCCATGCTGGACCCGCCTAGGGAGATTAGAGTATCGGTCGA,4.69
17,CTGTGCTGCCCTTTGCCCTTTGGGAAGGGGGCCTAGGGAGATTAGAGTATCGGTCGA,6.59
18,AGATCAGATGGGGTGAACTTTGGACCACATGCCTAGGGAGATTAGAGTATCGGTCGA,8.04
19,AGAGTTAGGGCCTTGCTATGGAGTGGACTTGCCTAGGGAGATTAGAGTATCGGTCGA,3.91
20,CAGCTGTCGTGTGAATAGCACTGACCAGCTGCCTAGGGAGATTAGAGTATCGGTCGA,0.27
21,AGCTGCCCTTTGCACATGCCCCTCCCAGGGGCCTAGGGAGATTAGAGTATCGGTCGA,2.81
22,CCTCCAGGCCCCAGCCACGCCCTCTAACCCGCCTAGGGAGATTAGAGTATCGGTCGA,3.33

row,Sequence,binding signal [log2 normalized intensity]
1,AGGAGATGTGGTGGACTTTAACGACCTTTGGCCTAGGGAGATTAGAGTATCGGTCGA,5.28
2,AAAGGCTGTCACACTTGCCCTTTGCCCTCAGCCTAGGGAGATTAGAGTATCGGTCGA,8.84
3,AAGGGTCAATGTGATCAGGTGTGGGCATTAGCCTAGGGAGATTAGAGTATCGGTCGA,1.3
4,AGTGGTTTCAAGGTGACCCCACGGAGCTGCGCCTAGGGAGATTAGAGTATCGGTCGA,3
5,GATAAGCGTATTTCAACCTTTGATCTATAAGCCTAGGGAGATTAGAGTATCGGTCGA,6.82
6,TGCATGGATTTCTCAGTTGAGGAATGGGTAGCCTAGGGAGATTAGAGTATCGGTCGA,0.827
7,GGAACCCCACCCCCACGCCCCCCAGCGGAAGCCTAGGGAGATTAGAGTATCGGTCGA,7.38
8,TTACCGGTGTGACTTTGGTTGGATTTCTTGGCCTAGGGAGATTAGAGTATCGGTCGA,1.56
9,TTGAATTCCTTCTTCTTCTGGGGACTTCGGGCCTAGGGAGATTAGAGTATCGGTCGA,2.16
10,CTGCTTTTGGAATTTGACCTCATTTGCTCCGCCTAGGGAGATTAGAGTATCGGTCGA,6.52
11,AAGCACATACTTCTTCCTGTTTGACCTTCGGCCTAGGGAGATTAGAGTATCGGTCGA,5.61
12,GGAGTGACCCTGGGAGCAAAGGTCAAGAGTGCCTAGGGAGATTAGAGTATCGGTCGA,7.55
13,TACATTGGACAACTGTACTTTGGACTGGGGGCCTAGGGAGATTAGAGTATCGGTCGA,6.69
14,GAGATAAGTCACCTTATCAAGTCCGAACTCGCCTAGGGAGATTAGAGTATCGGTCGA,1.35
15,TGAACTTTGAACACCTCTTCTTTCTTCTCTGCCTAGGGAGATTAGAGTATCGGTCGA,4.71
16,TAGGAGACTGTCTTAGGAAAGAACAGGTCAGCCTAGGGAGATTAGAGTATCGGTCGA,0.841
17,AACCTCCTTTGAGATAGCTATGATTATCCTGCCTAGGGAGATTAGAGTATCGGTCGA,-0.867
18,CAAAACTTTAGGACTTTGAACCTTGGGTCTGCCTAGGGAGATTAGAGTATCGGTCGA,7.83
19,GCATGGAATGACTTTGGGGAAATGACCTTTGCCTAGGGAGATTAGAGTATCGGTCGA,7.96
20,TTGTGAGTCCAAAGGTCAGCCGGGGAAGGTGCCTAGGGAGATTAGAGTATCGGTCGA,7.55
21,CTTGAGTCCAGGAGTGCAAAGCTGCTATGAGCCTAGGGAGATTAGAGTATCGGTCGA,-0.723
